Compound activity deposited in PubChem by National Center for Advancing Translational Sciences (NCATS).
ALDH1A1 block – inhibitors of human aldehyde dehydrogenase 1A1; P00352; Purified ALDH1A1, NADH fluorescence, propionaldehyde substrate; Potency, µM (doses to about 75.3 µM), for the others: at the highest dose activity, negative = inhibition, usual class: inhibitors; 7.3% of 220,000 active; AID 1030;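 also: plate controls were no enzyme wells and a reference inhibitor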
Target sequence (P00352 whole entry, looked up): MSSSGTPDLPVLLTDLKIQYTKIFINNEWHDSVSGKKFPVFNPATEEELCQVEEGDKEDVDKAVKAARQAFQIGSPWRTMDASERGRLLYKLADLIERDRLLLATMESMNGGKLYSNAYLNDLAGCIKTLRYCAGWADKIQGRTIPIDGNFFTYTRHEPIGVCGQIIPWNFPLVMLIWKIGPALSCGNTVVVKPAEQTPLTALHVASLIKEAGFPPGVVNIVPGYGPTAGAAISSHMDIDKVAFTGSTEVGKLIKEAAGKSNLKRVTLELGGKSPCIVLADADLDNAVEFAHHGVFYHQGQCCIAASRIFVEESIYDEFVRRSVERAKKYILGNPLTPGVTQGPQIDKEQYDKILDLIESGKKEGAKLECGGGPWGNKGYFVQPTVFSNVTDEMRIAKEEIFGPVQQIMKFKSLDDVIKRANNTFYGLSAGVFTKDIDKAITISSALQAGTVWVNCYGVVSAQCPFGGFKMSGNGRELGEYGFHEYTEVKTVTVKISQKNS
LMNA splice mod – LMNA splicing modulation. HeLa LMNA splicing GFP/RFP minigene ratio, 48 h. Potency, µM (highest dose often 46.1 µM), without a hit: at the top dose ratio change, negative = inhibition, actives largely listed as inhibitors. 0.01% of 200,000 active; active = well fitted inhibition curve with a large enough effect in the signal ratio, with a control signal flat, not every such curve was filed as active; inconclusive = small, poorly fitted or top-dose-only effect, or effect the other way, or a change in a side signal; the % refers to the signal ratio
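S3 HeLa stable clones carrying a lamin A-EGFP splicing minigene plus DsRed2 were seeded at 600 cells/well in Opti-MEM with 2% FBS, pin-dosed and incubated 48 h at 37°C. Acumen cytometry (488 nm) gave the GFP/RFP total-intensity ratio.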
KinaseGlo FLuc – blocks Kinase-Glo luciferase, a counter-screen artifact. Q27757. Kinase-Glo luciferase, ATP luminescence, 8 min. AID 1379. Potency, µM (titrated, usually from 38.3 µM), for the others: at the top dose activity change, negative = inhibition, actives largely listed as inhibitors. 0.28% of 200,000 active; active = well fitted curve in the direction sought with a large enough effect; inconclusive = small, poorly fitted or top-dose-only effect, or another doubt; inactive = no such curve, though single readings can be large; an effect the other way counts as inactive or inconclusive; also: nearly all actives have a fitted effect of over 60% in size
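Inhibition of Kinase-Glo luciferase light generation was assessed at 10 uM ATP in pH 7.2 imidazole buffer, with luminescence measured after eight minutes at ambient temperature.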
IMPase Li cell – membrane-permeable IMPase blocker, potentiated with lithium; CHO-M1 cells, IP1 TR-FRET (IP-One), carbachol + lithium; Potency, µM (titrated, usually from 59.4 µM), for inactives: at the top dose activity, negative = IMPase inhibition, most hits filed as inhibitors; 0.35% of 210,000 active; AID 1457; active = well fitted curve in the direction sought with a large enough effect; inconclusive = small, poorly fitted or top-dose-only effect, or another doubt; inactive = no such curve, though single readings can be large; an effect the other way counts as inactive or inconclusive;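 also: IP1 builds up when IMPase is blocked and the TR-FRET signal falls; plate controls were basal vehicle for no effect and high inhibitor control for full effect; nearly all actives have a fitted effect of over 50% in size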
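IP1 accumulation measured by competitive TR-FRET in lysed CHO-M1 cells after 30 min compound exposure at 37C, with a small lithium addition to potentiate weak responses. Hill-equation AC50 from ratio and donor-channel data.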
HPGD block – inhibitors of human 15-hydroxyprostaglandin dehydrogenase (HPGD) | 4.3% of 150,000 active | Potency, µM, for inactives: at the highest dose activity change, negative = inhibition, most hits filed as inhibitors | purified HPGD, NADH fluorescence kinetic, PGE2 substrate | AID 894
Target sequence (P15428 whole entry, looked up): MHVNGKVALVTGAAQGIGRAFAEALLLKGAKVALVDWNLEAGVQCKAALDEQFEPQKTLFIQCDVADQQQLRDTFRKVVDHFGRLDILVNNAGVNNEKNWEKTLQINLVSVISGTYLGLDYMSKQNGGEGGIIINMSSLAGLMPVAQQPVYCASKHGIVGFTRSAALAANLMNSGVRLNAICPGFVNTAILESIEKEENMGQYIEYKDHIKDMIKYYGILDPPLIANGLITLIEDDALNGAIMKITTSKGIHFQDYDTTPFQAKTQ
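20 nM HPGD preincubated 15 min at room temperature with compound in 50 mM Tris-HCl pH 8, 0.01% Tween 20. Started with 1 mM NAD+ and 30 uM prostaglandin E2; NADH fluorescence (360/450 nm) read 5 times over 30-s intervals, last minus first.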
The depositor's hits bear a star; u = inconclusive; x = no result given; [ ] = remark or other dose. Shown are actives, neighbours in structure and some others; about 9% of the full set was active somewhere. Unless noted, calls follow the shape of the dose curve; as a rule, active = well fitted inhibition curve with a large enough effect (not every such curve was filed as active); inconclusive = small, poorly fitted or top-dose-only effect, or another doubt; inactive = no such curve, though single readings can be large or run the other way. Unless noted, % is scaled to controls: 0 for no effect and ±100 for the full control effect; potency is read from the fitted curve at half-maximal effect.

SMILES | ALDH1A1 block | LMNA splice mod | KinaseGlo FLuc | IMPase Li cell | HPGD block
O=C(c1ccc(S(=O)(=O)c2ccccc2Cl)c([N+](=O)[O-])c1)N1CCN(Cc2ccccc2)CC1 | 14.1µM* | u | -2.2% | 8.2% | -12.5%
COc1ccc(N/C=C2/Sc3ccccc3NC2=O)cc1 | 3.98µM* | x | -5.3% | 7.7% | x
Cc1ccc(C2C3CSCC=C3C(C#N)=C(N)C2(C#N)C#N)cc1 (stereo not given) | 8.91µM* | -12.0% | -0.9% | 14.7% | -27.9%
O=C(CSc1cc([N+](=O)[O-])cc(S(=O)(=O)Cc2ccccc2)c1)NC1CC1 | 25.1µM* | 6.6% | -2.5% | 3.0% | 22.4µM*
O=C(CSc1nc2scc(-c3ccccc3)c2c(=O)[nH]1)NC1CCCCC1 | 1.9% | x | x | u | x
COc1cc(-c2cc(OC)c3c(C)oc(C)c3c(=O)c2)ccc1O | -9.5% | u | -0.5% | 17.1%[38.3 µM] | u
NCC1O[C@@H](O[C@@H]2C(O)[C@H](O[C@H]3OC(CO)C(O)C(N)C3O)[C@@H](N)C[C@H]2N)C(N)C(O)C1O (stereo not given in full) | -2.9% | x | -0.5% | 14.1% | -11.5%
COc1ccc(Cc2nnc(N)s2)cc1 | u | u | -2.6% | -0.7%[38.3 µM] | 28.2µM*
CCN(CC)S(=O)(=O)c1cccc(NC(=S)NC(=O)/C=C/c2ccc(S(=O)(=O)N3CCOCC3)cc2)c1 | 0.3% | u | -1.7% | 1.4% | -10.6%
Cc1ccc(CNc2ncnc3onc(C)c23)cc1 | x | -0.1%[46 µM] | x | x | x
Cc1nn(Cc2ccccc2Cl)c(C)c1NC(=O)CCCn1nc([N+](=O)[O-])c(Cl)c1C | 8.91µM* | -14.4% | 9.7% | 9.4% | -10.4%
COc1cccc(CNC(=O)C2(c3cccs3)CCOCC2)c1 | x | 6.5%[46 µM] | x | x | x
O=C(c1ccccc1F)c1cc2c(cc1[N+](=O)[O-])OCCO2 | 11.2µM* | 15.6%[46 µM] | 1.8% | 15.5% | x
Cc1cccc(S(=O)(=O)NNC(=O)Cc2cccn2C)c1 | 5.0% | x | 0.1% | 1.9% | x
Cc1nn2c(=O)cc(COC(=O)c3ccc(NC(=O)c4cccc(Br)c4)cc3)nc2s1 | x | 1.3%[46 µM] | x | x | x
O=c1cc(CSc2nnnn2-c2ccccc2)nc(Nc2ccc(F)cc2)[nH]1 | 7.94µM* | u | 1.5% | 27.8%[38.3 µM] | -5.8%
COc1ccccc1CNC(=O)CCS(=O)(=O)c1cccc2nonc12 | 17.8µM* | -6.6% | 8.8% | 34.5%[38.3 µM] | -14.0%
S=c1[nH]nc(C2CCCCC2)n1/N=C/c1ccco1 | u | 15.9% | -1.7% | 11.9% | u
Cc1ccc(CN2C(=O)CNC2=S)cc1 | -0.5% | x | 4.0% | -0.2% | x
Cc1ccc(NC(=S)Nn2cnnc2)cc1 | 3.55µM* | -15.9%[9.22 µM] | -2.0% | -3.2% | x
CCOc1ccc(NC(=S)Nc2cc(-c3ccccc3)[nH]n2)cc1 | 12.6µM* | 8.3% | 1.8% | 9.2%[38.3 µM] | -14.8%
N#Cc1c(-c2ccccc2)nc(SCc2nc(N)nc(N3CCCCC3)n2)[nH]c1=O | -4.5% | -4.2% | 1.5% | 4.47µM* | u
Cc1ccc(-c2n[nH]c(=S)n2/N=C/c2ccc(C)o2)cc1 | u | -3.2% | 1.5% | -2.4% | 12.6µM*
CC1(C)Cc2nc3nc(SCC(=O)NCCc4ccccc4)n(-c4ccccc4)c(=O)c3cc2CO1 | 2.51µM* | 10.5% | -1.7% | -9.4%[38.3 µM] | -14.1%
O=C(NNC(=S)NC(=O)c1cccnc1)c1ccccc1 | -5.6% | -1.0% | 3.1% | -1.7%[38.3 µM] | -11.2%
SMILES | ALDH1A1 block | LMNA splice mod | KinaseGlo FLuc | IMPase Li cell | HPGD block
COc1ccc(N/C(N)=N/c2nc(CSc3ccc(Cl)cc3)cc(=O)[nH]2)cc1 | 2.6% | 2.8% | 2.3% | 21.8%[38.3 µM] | -4.1%
CCNC(=S)Nc1ccc(Cc2ccncc2)cc1 | u | x | -0.1% | 11.5% | x
CCOCCCNC(=O)/C(C#N)=C/c1ccc(C(=O)OC)cc1 | u | x | 0.6% | 6.7% | x
O=C(CSc1nc2ccc([N+](=O)[O-])cc2[nH]1)c1ccc2ccccc2c1 | u | u | -1.5% | 34.6%[38.3 µM] | -6.5%
Cc1noc(C)c1C(=O)N1CCC[C@@]2(CCN(c3ncccn3)C2)C1 | 6.9% | x | 0.2% | -4.2% | -17.2%
CCOC(=O)CN1C(=O)C(=O)c2cccc(C)c21 | 0.0251µM* | -15.4% | -1.5% | 2.9% | -14.7%
CN1CCN(C(=O)c2cc3nc(-c4ccc(F)cc4)cc(C(F)(F)F)n3n2)CC1 | -6.1% | -3.8% | -2.2% | -5.6%[38.3 µM] | 11.2µM*
O=C(OCc1ccc2c(c1)OCO2)c1ccc(S(=O)(=O)N2CCCC2)cc1 | u | -1.7% | 1.7% | 40.8%[38.3 µM] | -10.3%
O=C(COc1ccccc1F)Nc1nnc(S(=O)(=O)N2CCCCCC2)s1 | x | 14.5%[46 µM] | x | x | x
Cc1cc(C)c(S(=O)(=O)c2ccccc2C)c(OCC(C)(C)C)n1 | 12.6µM* | 15.5% | -2.8% | 11.5%[38.3 µM] | -14.0%
COc1cc(NC(=O)O[C@@H]2C(=O)c3cc(Br)ccc3O[C@H]2c2ccc3c(c2)OCO3)cc(OC)c1OC | -9.8% | x | -1.3% | 7.5% | -11.9%
N#C/C(=C\c1ccc(-c2cccc(C(F)(F)F)c2)o1)C(=O)Nn1cnnc1 | 2.5% | -10.0% | -1.0% | 2.2% | 1.41µM*
CC(C)(C)C(=O)Nc1nc2c(s1)CN(Cc1ccccc1)CC2 | 31.6µM* | -26.9%[46 µM] | 0.5% | 11.4% | x
CN(C)C(=O)C1(c2ccccc2)CCN(S(=O)(=O)c2ccccc2)CC1 | -6.4% | -0.5% | -1.6% | 27.1%[38.3 µM] | -9.4%
Cc1ccc(C)c(N2CCN(C(=O)CSc3ccsc3[N+](=O)[O-])CC2)c1 | 11.2µM* | u | 4.1% | 7.5% | u
O=C(CSc1nnc2sc3ccccc3n12)c1ccco1 | 15.8µM* | 1.4% | -3.5% | -9.4% | 22.4µM*
COc1cccc2c1Oc1ncccc1N(C(=O)Nc1ccc(F)c(Cl)c1)C2 | x | -7.6%[46 µM] | x | x | x
Cc1ccc(C2(CCNCc3ccc(N(C)C)cc3)CCOC(C(C)C)C2)cc1 (stereo not given) | 25.1µM* | 0.5%[46 µM] | -3.1% | 2.0% | x
Cc1ccccc1C(=O)OCc1cc(=O)n2c(C)csc2n1 | x | -16.6%[46 µM] | x | x | x
C=CCOC(=O)C1(C(NC(=O)OC)c2ccccc2)C(=O)Cc2ccccc21 (stereo not given) | 4.47µM* | x | -2.3% | 16.8% | -9.0%
CCOc1ccc(Cn2nnc(C(=O)NCc3ccc(OC)cc3)c2N)cc1 | 2.4% | -9.2% | 6.2% | 11.2µM* | -5.4%
CC(=O)Nc1cccc(NC(=O)CSc2nnnn2Cc2ccccc2)c1 | 12.6µM* | u | -4.9% | -5.1%[38.3 µM] | -7.6%
COC(=O)c1ccc(Sc2ccccc2NS(=O)(=O)c2ccc(C)cc2)nc1 | 28.2µM* | -0.9% | -3.5% | -10.1%[38.3 µM] | -0.3%
CC(C)(C)C(=O)NC(=S)Nc1ccc(F)cc1 | 22.4µM* | u | 11.8% | -5.8% | -12.6%
Cc1cc(C(=O)CN2C(=O)C(=O)N(Cc3ccccc3)C2=O)c(C)n1-c1ccc2c(c1)OCCO2 | 2.7% | u | 2.0% | 7.3% | x
CCOc1ccc(-c2cc(N)n(S(=O)(=O)c3ccc(OC)c(OC)c3)n2)cc1 | u | -2.8% | -3.0% | 3.9%[38.3 µM] | -11.9%
